The nature of experiment [1]: ATG_GAL4_TRANS: Attagene TRANS-FACTORIAL HepG2 Assay for GAL4 (Internal Marker) (AID 2282976). The following applies: HepG2 Attagene TRANS GAL4 internal marker reporter. A digest of the protocol: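 Liver HepG2 line bearing multiplexed GAL4-UAS reporter constructs; 24 h chemical treatment. Transcripts were quantified as fluorescent fragments on capillary electrophoresis after RT-PCR and HpaI cut, with activity fitted upward from DMSO.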

Experiment [2] addresses Bile acid receptor (Homo sapiens) (UniProt Q96RI1). The experiment can be described thus: ATG_FXR_TRANS: Attagene TRANS-FACTORIAL HepG2 Assay for Farnesoid X Receptor (FXR) (AID 2282979).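 Further: hits raise reporter mRNA above DMSO so AC50 marks FXR activation.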 The following applies: HepG2 Attagene TRANS FXR-GAL4 reporter transcription. In a few lines: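 After 24 h chemical treatment of transfected HepG2 cells, GAL4-UAS reporter transcripts driven by an exogenous FXR-GAL4 fusion were measured by RT-PCR and capillary electrophoresis. Increases over DMSO were fitted.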

Experiment [3] deals with human Thyroid Receptor alpha (THRa1), THRA (gene 7067) (UniProt P10827). Kind of experiment: ATG_THRa1_TRANS: Attagene TRANS-FACTORIAL HepG2 Assay for human Thyroid Receptor alpha (THRa1) (AID 2283014). A digest of the protocol:
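Measured here is mRNA from a GAL4-UAS reporter in transfected HepG2 cells carrying a Gal4-fused receptor, 24 h post-dose. DMSO served as negative control and baseline.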

Experiment [4] addresses Estrogen receptor beta (Homo sapiens) (UniProt Q92731). Kind of experiment: OT_ER_ERbERb_0480: Odyssey Thera (OT) 8-hour HEK293T Protein-Complementation Assay for Estrogen Receptor-beta/-beta Homodimer (AID 2283357).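 Further: active means signal gain over DMSO baseline.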 A digest of the protocol:
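Homodimerization of ER-beta LBD measured by protein-fragment complementation in HEK293T; 8 h dosing; fixed, Draq5 counterstain; fluorescence intensity gain over DMSO baseline, positive fitting direction; laser scanning cytometry.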

Experiment [5] shares this target. Kind of experiment: OT_ER_ERbERb_1440: Odyssey Thera (OT) 24-hour HEK293T Protein-Complementation Assay for Estrogen Receptor-beta/-beta Homodimer (AID 2283380).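 Further: scored as signal increase over DMSO baseline for both agonists and antagonists.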 In a few lines: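 HEK293T cells stably expressing ER beta LBD (aa 310-547) homodimer fragment-complementation reporter, dosed 24 h. Cells formaldehyde-fixed, Draq5-stained; gain in nuclear (agonist) or nuclear plus cytoplasmic (antagonist) fluorescence versus DMSO read by laser scanning cytometry.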

Experiment [6] addresses Retinoic acid receptor RXR-alpha (Homo sapiens) (UniProt P19793). Kind of experiment: OT_NURR1_NURR1RXRa_0480: Odyssey Thera (OT) 8-hour HEK293T Protein Complementation Assay for Nurr1/retinoid X receptor (RXR) (AID 2283385). A digest of the protocol:
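Read-out: fluorescence from protein-fragment complementation between Nurr1 and RXRα in human HEK293T cells, 8 h after dosing. DMSO served as negative control; increased signal counted as activity.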

The target is the same in experiment [7]. The experiment can be described thus: OT_NURR1_NURR1RXRa_1440: Odyssey Thera (OT) 24-hour HEK293T Protein Complementation Assay for Nurr1/retinoid X receptor (RXR) (AID 2283386). A digest of the protocol: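 Fluorescence PCA read-out; HEK293T; 24 h post-dose; bait/prey fused to reporter fragments; gain-of-signal fit vs DMSO negative control.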
Experiment [8] has as its target Peroxisome proliferator-activated receptor gamma (Homo sapiens) (UniProt P37231). Kind of experiment: OT_PPARg_PPARgSRC1_0480: Odyssey Thera (OT) 8-hour Protein-Complementation Assay for Peroxisome Proliferator-activated Receptor Gamma / SRC-1 Co-activator (AID 2283387).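 Further: nuclear to cytoplasmic split Venus YFP fluorescence ratio reporting PPARg SRC-1 interaction.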 A digest of the protocol: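 HEK293T transiently transfected with PPARg and SRC-1 fused to Venus YFP fragments, compounds 8 h at 37C. Fixed, Draq5-stained cells imaged; nuclear/cytoplasmic 488 nm fluorescence ratio over at least 350 cells per image; gain fitted versus DMSO.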

The target is the same in experiment [9]. The experiment can be described thus: OT_PPARg_PPARgSRC1_1440: Odyssey Thera (OT) 24-hour Protein-Complementation Assay for Peroxisome Proliferator-activated Receptor Gamma/ SRC-1 Co-activator (AID 2283388). A digest of the protocol: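 Cells carrying the PPARg/SRC-1 fragment-complementation reporter receive compound for 24 hours, are fixed and counterstained with Draq5, then imaged. Increased nuclear relative to cytoplasmic YFP fluorescence above DMSO baseline indicates binding activity.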

Experiment [10] in a line: ACEA_AR_agonist_AUC_viability: ACEA Biosciences xCELLigence Real-Time Cell Analysis on Androgen Receptor Agonism for Viability (AID 2283775). In a few lines: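 Viability endpoint from xCELLigence impedance in 22Rv1 prostate cells at 80 h. Eight-point series, 100 uM maximum final.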
Experiment [11] in a line: ACEA_AR_antagonist_AUC_viability: ACEA Biosciences xCELLigence Real-Time Cell Analysis on Androgen Receptor Antagonism for Viability (AID 2283776).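 Further: area under impedance growth curve at 80 h after dosing as viability; hits lower the growth signal relative to DMSO meaning cytotoxicity.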 In a few lines:
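22Rv1 human prostate cancer cells were seeded on electrode plates, monitored overnight, then exposed to eight 1:4 dilutions from 100 uM final. Impedance-based growth kinetics at 80 h gave an AUC viability endpoint normalized to DMSO.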

A short description of experiment [12]: ATG_ERE_CIS: Attagene CIS-FACTORIAL HepG2 Assay for Estrogen Response Element (ERE) (AID 2282940; active means hit-call score of the fitted dose curve at least 0.9, where 1 is the maximum; inactive means score below 0.9). Conditions: HepG2 ERE cis-reporter, Attagene RNA transcript; actives raise or lower the signal. In a few lines:
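Cells used were human hepatoma HepG2, transfected with multiple reporter transcription units under cis-regulatory promoters. Reporter mRNA, read 24 h post-dosing via fluorescent RT-PCR products on capillary electrophoresis, was fitted bidirectionally relative to DMSO.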

The target in experiment [13] is Oxysterols receptor LXR-beta (Homo sapiens) (UniProt P55055). Kind of experiment: ATG_LXRb_TRANS: Attagene TRANS-FACTORIAL HepG2 Assay for human Liver X Receptor beta (LXRb) (AID 2282981). Conditions: HepG2 Attagene TRANS GAL4-LXRb reporter, mRNA. In a few lines:
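Readout: fluorescent reporter mRNA fragments resolved by capillary electrophoresis after RT-PCR. System: transiently transfected human HepG2, exogenous LXRb-Gal4 chimera driving GAL4-UAS reporter, 24 h dosing. Activity fitted upward against DMSO baseline.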

Experiment [14] is described as follows: BSK_3C_TissueFactor: BioMAP Diversity Plus: 3C Assay for Tissue Factor Biomarker Activity (AID 2282997; active means hit-call score of the fitted dose curve at least 0.9, where 1 is the maximum; inactive means score below 0.9). The following applies: BioMAP 3C HUVEC, tissue factor biomarker readout; actives raise or lower the signal. A digest of the protocol: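 In this endothelial system, HUVEC are treated for 24 h and Tissue Factor is assessed by ELISA, normalised to DMSO.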

Experiment [15] in a line: BSK_3C_uPAR: BioMAP Diversity Plus: 3C Assay for Urokinase-type plasminogen activator receptor (uPAR) Biomarker Activity (AID 2282998; active means hit-call score of the fitted dose curve at least 0.9, where 1 is the maximum; inactive means score below 0.9). Conditions: BioMAP 3C HUVEC, uPAR biomarker ELISA; actives raise or lower the signal. A digest of the protocol:
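Dose primary human umbilical vein endothelial cells, incubate 24 h, measure cell-surface uPAR by ELISA, then fit the signal in both directions against the DMSO negative control.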

Experiment [16] in a line: BSK_4H_Eotaxin3: BioMAP Diversity Plus: 4H Assay for Eotaxin 3 Biomarker Activity (AID 2283000; active means hit-call score of the fitted dose curve at least 0.9, where 1 is the maximum; inactive means score below 0.9;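 on outcome: CCL26 protein level quantified by ELISA in parallel with SRB cytotoxicity check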). The following applies: primary human endothelial cells (HUVEC); actives raise or lower the signal. In a few lines: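 ELISA quantitation of CCL26 (Eotaxin-3) protein from chemically dosed human vascular endothelial cells at 24 h; increases and decreases both scored relative to DMSO-treated baseline.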

Read-out in experiment [17]: Interleukin-1 alpha (IL1a), IL1A (gene 3552)
Kind of experiment: BSK_BE3C_IL1a: BioMAP Diversity Plus: BE3C Assay for Interleukin-1 alpha (IL1a) Biomarker Activity (AID 2283016; active means hit-call score of the fitted dose curve at least 0.9, where 1 is the maximum; inactive means score below 0.9). The following applies: primary human bronchial epithelial cells; actives raise or lower the signal. In a few lines:
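ELISA read-out of IL-1a from human lung bronchial epithelial primary cells, 24 h post-dose. Gain or loss of signal fitted relative to DMSO negative control.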

Read-out in experiment [18]: Monocyte Chemoattractant Protein-1 (MCP1), CCL2 (gene 6347)
The experiment can be described thus: BSK_3C_MCP1: BioMAP Diversity Plus: 3C Assay for Monocyte Chemoattractant Protein-1 (MCP1) Biomarker Activity (AID 2283017; active means hit-call score of the fitted dose curve at least 0.9, where 1 is the maximum; inactive means score below 0.9). The following applies: primary human endothelial cells (HUVEC); actives raise or lower the signal. A digest of the protocol:
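Using human vascular primary endothelium, researchers measured MCP-1 by ELISA 24 h after treatment, with DMSO serving as negative control for bidirectional fitting.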

Read-out in experiment [19]: Interleukin-8 (IL8), CXCL8 (gene 3576)
The experiment can be described thus: BSK_3C_IL8: BioMAP Diversity Plus: 3C Assay for Interleukin-8 (IL8) Biomarker Activity (AID 2283020; active means hit-call score of the fitted dose curve at least 0.9, where 1 is the maximum; inactive means score below 0.9). Conditions: primary human endothelial cells (HUVEC); actives raise or lower the signal. In a few lines: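 HUVEC, 3C stimulation; 24 h compound exposure; IL-8 read by ELISA; gain or loss of signal fitted relative to DMSO control.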

Read-out in experiment [20]: Monokine induced gamma interferon (MIG), CXCL9 (gene 4283)
Kind of experiment: BSK_3C_MIG: BioMAP Diversity Plus: 3C Assay for Monokine induced gamma interferon (MIG) Biomarker Activity (AID 2283021; active means hit-call score of the fitted dose curve at least 0.9, where 1 is the maximum; inactive means score below 0.9). Conditions: primary human endothelial cells (HUVEC); actives raise or lower the signal. In a few lines: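 HUVEC, 3C system; 24 h chemical exposure; MIG by ELISA; bidirectional fit vs DMSO baseline.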

Records with an inconclusive call do not appear. Activity calls are given as the source filed them. How the source made its calls, unless noted: active means hit-call score of the fitted dose curve at least 0.9, where 1 is the maximum; inconclusive means response in the unintended direction; inactive means score below 0.9.

Retinoic acid receptor RXR-alpha (Homo sapiens), sequence (P19793 whole entry, looked up, the tested form may be a part): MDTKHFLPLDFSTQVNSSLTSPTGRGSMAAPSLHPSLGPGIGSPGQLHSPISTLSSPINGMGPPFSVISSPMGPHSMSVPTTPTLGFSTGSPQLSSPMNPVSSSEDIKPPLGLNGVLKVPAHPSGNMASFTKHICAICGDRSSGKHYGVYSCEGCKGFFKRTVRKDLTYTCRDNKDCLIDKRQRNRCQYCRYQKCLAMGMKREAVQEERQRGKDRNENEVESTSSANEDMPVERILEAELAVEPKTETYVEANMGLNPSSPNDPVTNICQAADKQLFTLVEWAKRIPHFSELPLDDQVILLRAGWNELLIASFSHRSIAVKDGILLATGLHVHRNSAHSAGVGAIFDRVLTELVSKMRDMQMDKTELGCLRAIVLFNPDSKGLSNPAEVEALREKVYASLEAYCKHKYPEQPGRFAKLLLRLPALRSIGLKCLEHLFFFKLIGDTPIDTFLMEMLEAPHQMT
Bile acid receptor (Homo sapiens), sequence (Q96RI1 whole entry, looked up, the tested form may be a part): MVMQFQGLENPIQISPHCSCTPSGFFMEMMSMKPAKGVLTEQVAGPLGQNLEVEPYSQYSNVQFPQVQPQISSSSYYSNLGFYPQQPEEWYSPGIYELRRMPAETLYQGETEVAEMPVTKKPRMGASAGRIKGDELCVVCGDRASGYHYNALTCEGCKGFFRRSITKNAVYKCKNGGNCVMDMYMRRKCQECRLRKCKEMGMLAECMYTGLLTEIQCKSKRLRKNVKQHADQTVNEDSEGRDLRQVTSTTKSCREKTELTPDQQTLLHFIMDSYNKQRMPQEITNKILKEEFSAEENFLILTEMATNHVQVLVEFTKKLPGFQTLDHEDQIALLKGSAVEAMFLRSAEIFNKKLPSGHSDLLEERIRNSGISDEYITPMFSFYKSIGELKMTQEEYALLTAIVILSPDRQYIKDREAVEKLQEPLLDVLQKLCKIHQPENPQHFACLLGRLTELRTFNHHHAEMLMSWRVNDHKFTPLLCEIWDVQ
Estrogen receptor beta (Homo sapiens), sequence (Q92731 whole entry, looked up, the tested form may be a part): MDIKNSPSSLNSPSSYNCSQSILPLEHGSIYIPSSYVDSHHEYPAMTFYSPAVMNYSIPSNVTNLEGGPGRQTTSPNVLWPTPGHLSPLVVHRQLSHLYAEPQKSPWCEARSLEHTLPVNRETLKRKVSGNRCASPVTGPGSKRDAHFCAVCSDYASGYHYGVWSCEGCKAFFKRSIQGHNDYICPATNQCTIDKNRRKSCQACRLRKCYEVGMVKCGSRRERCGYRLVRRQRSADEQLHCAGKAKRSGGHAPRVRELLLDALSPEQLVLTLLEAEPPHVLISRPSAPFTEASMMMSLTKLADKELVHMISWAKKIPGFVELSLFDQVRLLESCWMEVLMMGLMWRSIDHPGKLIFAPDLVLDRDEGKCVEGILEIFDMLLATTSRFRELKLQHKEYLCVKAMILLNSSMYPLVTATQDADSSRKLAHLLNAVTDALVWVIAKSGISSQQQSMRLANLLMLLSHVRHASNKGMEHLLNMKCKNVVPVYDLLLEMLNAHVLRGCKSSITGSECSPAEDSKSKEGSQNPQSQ
Peroxisome proliferator-activated receptor gamma (Homo sapiens), sequence (P37231 whole entry, looked up, the tested form may be a part): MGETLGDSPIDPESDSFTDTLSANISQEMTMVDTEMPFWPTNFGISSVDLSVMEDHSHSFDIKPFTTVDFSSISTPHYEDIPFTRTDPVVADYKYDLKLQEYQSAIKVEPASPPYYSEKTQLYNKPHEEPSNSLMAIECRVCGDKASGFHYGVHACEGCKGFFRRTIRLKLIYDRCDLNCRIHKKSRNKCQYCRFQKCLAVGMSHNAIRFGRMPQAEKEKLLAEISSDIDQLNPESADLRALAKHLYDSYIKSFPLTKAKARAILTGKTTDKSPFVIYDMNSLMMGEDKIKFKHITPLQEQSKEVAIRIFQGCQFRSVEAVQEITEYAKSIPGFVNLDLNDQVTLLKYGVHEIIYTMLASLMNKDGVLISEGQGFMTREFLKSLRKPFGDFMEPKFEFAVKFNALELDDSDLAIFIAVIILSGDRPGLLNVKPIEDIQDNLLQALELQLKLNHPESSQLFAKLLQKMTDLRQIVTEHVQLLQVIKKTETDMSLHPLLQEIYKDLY
human Thyroid Receptor alpha (THRa1), THRA (gene 7067), sequence (P10827 whole entry, looked up, the tested form may be a part): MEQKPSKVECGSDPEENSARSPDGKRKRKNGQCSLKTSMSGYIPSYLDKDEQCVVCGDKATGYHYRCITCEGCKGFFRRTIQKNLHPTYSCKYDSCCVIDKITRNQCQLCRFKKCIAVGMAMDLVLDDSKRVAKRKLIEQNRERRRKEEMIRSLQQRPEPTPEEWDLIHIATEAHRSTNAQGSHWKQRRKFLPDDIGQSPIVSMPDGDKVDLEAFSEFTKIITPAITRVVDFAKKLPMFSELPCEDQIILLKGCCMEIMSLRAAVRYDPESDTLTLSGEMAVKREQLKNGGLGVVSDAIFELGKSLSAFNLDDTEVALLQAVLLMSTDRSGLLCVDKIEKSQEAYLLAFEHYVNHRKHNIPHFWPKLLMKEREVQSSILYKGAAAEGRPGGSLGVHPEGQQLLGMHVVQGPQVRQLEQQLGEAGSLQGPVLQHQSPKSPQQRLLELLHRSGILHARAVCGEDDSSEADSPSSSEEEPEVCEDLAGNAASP
Oxysterols receptor LXR-beta (Homo sapiens), sequence (P55055 whole entry, looked up, the tested form may be a part): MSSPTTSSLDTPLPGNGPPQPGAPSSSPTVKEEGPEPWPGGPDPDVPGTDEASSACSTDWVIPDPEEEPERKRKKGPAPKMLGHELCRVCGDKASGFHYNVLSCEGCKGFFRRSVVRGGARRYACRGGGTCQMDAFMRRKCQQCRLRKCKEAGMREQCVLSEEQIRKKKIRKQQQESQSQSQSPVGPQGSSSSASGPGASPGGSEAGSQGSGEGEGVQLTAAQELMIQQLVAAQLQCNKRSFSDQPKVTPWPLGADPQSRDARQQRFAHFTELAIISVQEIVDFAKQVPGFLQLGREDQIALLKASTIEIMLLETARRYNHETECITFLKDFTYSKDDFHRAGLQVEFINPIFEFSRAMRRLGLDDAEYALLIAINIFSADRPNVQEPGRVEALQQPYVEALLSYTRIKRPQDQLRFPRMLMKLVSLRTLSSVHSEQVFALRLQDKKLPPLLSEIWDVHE

For `CC(=O)c1cc2c(cc1C)C(C)(C)C(C)CC2(C)C` (stereo not drawn), the outcome in [1], in experiment [2], in [3], in experiment [7], in experiment [8] and in [9] was inactive. Further, the result in experiment [10] and in experiment [11] was inactive. Further, the AC50 – broadly, the concentration giving half of the maximal activity seen – was 5.28 µM (active) in experiment [4], 12.5 µM (active) in experiment [5] and 82.1 µM (active) in experiment [6].
Regarding `C=COCCCl`, the compound was classed as inactive in experiment [12], in experiment [2] and in experiment [3].
As to `CN(C)N`, the outcome in experiment [1], in experiment [4], in [5], in experiment [6], in [8] and in experiment [9] was inactive. The compound was called inactive in experiment [10] and in experiment [11].
In the case of `C[C@]12CC[C@H](O)C[C@H]1CC[C@@H]1[C@@H]2C[C@@H](O)[C@]2(C)[C@@H](C3=CC(=O)OC3)CC[C@]12O`, the compound was classed as inactive in experiment [2].
In the case of `CCCCNP(N)(N)=S`, the result in experiment [12], in [2] and in experiment [3] was inactive.
With `Nc1ccccc1`, the result in experiment [13], in experiment [6], in [7], in [8], in [9] and in [10] was inactive. The compound was called inactive in experiment [11].
As for `CCNCC`, the compound was classed as inactive in experiment [1].
Consider `CC1(C)C(=O)NC(=O)NC1=O`, for which the call in experiment [12], in experiment [1] and in experiment [3] was inactive.
For the compound `O=P(O)(Oc1ccccc1)Oc1ccccc1`, the result in [12], in [2], in experiment [4], in experiment [5], in experiment [7] and in [8] was inactive. Moreover, in experiment [9], the outcome was inactive.
On to `CCC1CCC(=O)O1` (stereo not drawn), for which the result in [3], in experiment [4], in experiment [5], in experiment [7] and in [11] was inactive.
`Nc1ccc([N+](=O)[O-])cc1N`: the call in experiment [13] was inactive.
As for `O=c1[nH]c(Cl)c(Cl)cc1Cl`, the compound was classed as inactive in experiment [2], in experiment [13], in experiment [14], in [15], in [16] and in experiment [17]. For the same compound, the result in experiment [18], in experiment [19] and in [20] was inactive.
With `O=[N+]([O-])O.O=[N+]([O-])O.[Cd]`, the compound was classed as inactive in experiment [13].
For `ClC1=C(Cl)[C@]2(Cl)[C@@H]3[C@@H](Cl)[C@H](Cl)C[C@@H]3[C@@]1(Cl)C2(Cl)Cl`, the compound was classed as inactive in experiment [12], in experiment [2] and in [3].
In the case of `C=CC(=O)OCCO`, the compound was classed as inactive in [3], in experiment [4], in experiment [5], in [10] and in [11].
In the case of `CC(C)(C)C(=O)CCl`, the call in experiment [12], in experiment [15], in [17], in experiment [18], in experiment [19] and in experiment [20] was inactive. The concentration at half-maximal activity (AC50) in experiment [14] and in experiment [16] was 20 µM (active) each time.
Turning to `CCN(CC)C(=S)S`, the outcome in experiment [12] and in experiment [13] was inactive.
